The text below walks through data of PubChem BioAssay (NCI).

About 83,000 compounds went through this panel and 20% of them were active in at least one assay; those are over-represented in the sample as a whole.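 Single-dose data. Exposure time 48 hours. Values below 10 considered active.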 Calls of active or inactive are those of the source.

This test deals with MDA-MB-468 breast. The experiment in a line: NCI-60 one-dose screen, 48 h (100 = growth as untreated, 0 = no growth, -100 = all killed). The note with it: 10 µM unless noted.
In the case of `CC1(C)CC[C@]2(C(=O)OC(=O)[C@]34CCC(C)(C)C[C@@H]3C3=CC[C@@H]5[C@@]6(C)CCC(=O)C(C)(C)[C@@H]6CC[C@@]5(C)[C@]3(C)CC4)CC[C@]3(C)C(=CC[C@@H]4[C@@]5(C)CCC(=O)C(C)(C)[C@@H]5CC[C@]43C)[C@H]2C1`, the growth was 61.5% [100 µM] (inactive).

Consider `CC(O)/C=C/C=C/C(O)CC/C=C/C(=O)NCC(C)(C)O` (stereo not drawn), for which the growth was 102% (inactive).

Consider `CCOCc1cc(C(C)(C)C)ccc1O`, for which the growth is 94.3% (inactive).

As for `COc1cccc(C2C(C#N)=C(N)Oc3cc4c(cc32)OCO4)c1` (stereo not drawn), the growth was 2.26% (active).

On to `Cc1n[nH]c2ccc(Br)cc2c1=O`, for which the growth was 99.9% (inactive).

Turning to `O=C1c2ccccc2CN1c1ccccc1`, the growth is 101% (inactive).

For `CCN(CC)CCNc1ccc(C)c2sc3cc(Cl)ccc3c(=O)c12`, the growth is 14.4% (inactive).

For the compound `C=CCn1c(=O)c2cnc(Nc3ccc(N4CCN(C)CC4)cc3)nc2n1-c1cccc(C(C)(C)O)n1`, the growth is -0.604% (active).

`CCCN(CCSSCCNc1nc(N(C)O)nc(N(C)O)n1)c1nc(N(C)O)nc(N(C)O)n1`: the growth was 15.8% (inactive).

Consider `O=C1c2c(O)ccc(O)c2C(=O)c2c(NCCNCCO)ccc(NCCNCCO)c21`, for which the growth was -77.2% (active).

For `CN(C)c1ccc(-c2c(C#N)c(N)nn2C(=O)c2ccc(NC(=O)c3ccccn3)cc2)cc1`, the growth was 119% (inactive).

For the compound `CC(C)(C)c1ccc(S(=O)(=O)N[C@H]2CC[C@H]3[C@@H]4CCc5cc(OS(=O)(=O)O)ccc5[C@H]4CC[C@]23C)cc1`, the growth is 58.6% (inactive).

With `CC(=O)CC(c1ccc([N+](=O)[O-])cc1)c1c(O)c2ccccc2oc1=O` (stereo not drawn), the growth is 104% (inactive).
